# The list is not random: actives were taken first. Their share in the collection is about 3.5%.
# TEAD-YAP block: TEAD-YAP interaction inhibition | 640,000 tested, 1.4% active | inhibition, % at 9.12 µM | HEK-TIYL cells, TEAD-Gal4/YAP UAS-luciferase luminescence | AID 1259422; in the data active means inhibition above about 32%;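 further: 0% = median of test compound wells and 100% = reference inhibitor wells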
# FBW7 act: human FBW7 E3 ligase activation, primary screen | AlphaScreen FBW7–phospho-cyclin E peptide binding, activator screen | 650,000 tested, 0.13% active | normalized activity (activation), % at 26.1 µM | Q969H0; in the data active means normalized activity above about 1.9%;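 further: purified mutant Fbw7 with reduced substrate affinity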
# GPR151 ag: activates the human receptor GPR151; Q8TDV0; activation, % at 11.2 µM; 650,000 tested, 1% active; PathHunter beta-arrestin GPR151 cells, luminescence; AID 1508602; in the data active means activation above about 4.9%;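 further: 0% = median of compound wells and 100% = cells with positive control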
# MITF primary: blocks human microphthalmia-associated transcription factor. 650,000 tested, 0.91% active. inhibition, % at 2.6 µM. O75030. AlphaScreen MITF homodimerization, bead proximity signal; in the data active means inhibition above about 50%;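 further: 0% = vehicle wells with protein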
# Target sequence (O75030 whole entry, looked up): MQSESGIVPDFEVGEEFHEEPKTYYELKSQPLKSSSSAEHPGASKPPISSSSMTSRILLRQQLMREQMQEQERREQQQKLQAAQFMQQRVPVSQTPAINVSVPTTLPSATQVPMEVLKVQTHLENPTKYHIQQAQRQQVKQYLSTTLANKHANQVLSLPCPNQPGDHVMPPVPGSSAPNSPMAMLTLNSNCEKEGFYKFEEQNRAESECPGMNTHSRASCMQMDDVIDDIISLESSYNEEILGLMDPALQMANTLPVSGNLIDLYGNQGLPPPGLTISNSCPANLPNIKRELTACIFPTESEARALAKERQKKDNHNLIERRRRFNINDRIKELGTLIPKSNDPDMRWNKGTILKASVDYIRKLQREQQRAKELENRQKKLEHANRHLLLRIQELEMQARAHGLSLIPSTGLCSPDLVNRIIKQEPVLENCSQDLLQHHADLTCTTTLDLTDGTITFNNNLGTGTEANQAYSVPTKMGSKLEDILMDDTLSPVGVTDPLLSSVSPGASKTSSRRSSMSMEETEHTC
# * marks the source's active call; other numbers are inactive results.
SMILES,TEAD-YAP block,FBW7 act,GPR151 ag,MITF primary
COc1ccc(SCCC(=O)Nc2nc3ccccc3s2)cc1,0,1,1,8
COc1ccc(Cc2cnc(NC(=O)/C=C/c3ccco3)s2)cc1,64*,0,-1,2
COc1ccc(CNC(=O)C(=O)N/N=C/c2cccc(OC)c2O)cc1,10,0,-1,53*
CC(C)(C)n1ncc2c(=O)n(CC(=O)OCc3ccccc3)cnc21,82*,0,-1,0
Nc1ccc(C(=O)Nc2nc3cc4sc(NC(=O)c5ccc(N)cc5)nc4cc3s2)cc1,-1,6.7*,-1,-86
C/C(=N\NC(=O)c1cc(C)nc2ccccc12)c1ccccc1O,53*,-1,2,-20
COc1ccc(OC)c(NS(=O)(=O)c2ccc(OC)c(I)c2)c1,-2,0,0,14
Cc1ccc(C(NC(=O)COc2ccccc2)c2cc(Cl)c3cccnc3c2O)cc1 (stereo not drawn),19,0,0,12
CCN=C1NN=C(c2ccc(C)cc2)CS1,73*,0,1,8
COC(=O)c1ccccc1NC(=S)N1CCn2c(nc3ccccc32)C1,0,0,0,-8
CC1CCCN(S(=O)(=O)c2ccc(NC(=O)/C=C/c3ccco3)cc2)C1 (stereo not drawn),41*,0,-1,-6
O=C(OCC1COc2ccccc2O1)c1ccc(I)cc1 (stereo not drawn),-23,0,-1,2
COc1ccc(N2CCN(C(=O)c3c(F)cccc3F)CC2)cc1,5,0,1,-13
Cc1cccc(-n2ncc3c(N4CCC(C)CC4)ncnc32)c1,24,0,2,-7
Cc1c(C(=O)Nc2cccc(Cl)c2)nnn1-c1ccccc1F,24,0,-2,-2
CC(C)COc1ccc(C(=O)NCCC(=O)O)cc1,8,0,1,22
COC(=O)C1=C(C)N(C)C(=O)NC1c1ccccc1OC (stereo not drawn),9,1,1,11
CCN(c1cccc(C)c1)S(=O)(=O)c1ccc(Sc2ccc(F)cc2)c(C(=O)NCCC2=CCCCC2)c1,4,0,-1,-6
CCOc1cc(/C=N/Nc2nc3c(c(=O)n(C)c(=O)n3C)n2Cc2ccccc2)ccc1O,44*,0,-1,0
Cn1nc(C(C)(C)C)cc1C(=O)Nc1ccc2nccnc2c1,-2,1,-2,21
C#CCSc1nc2ccccc2n1C(=O)/C=C/c1ccc(F)cc1,-7,0,-1,-11
Cc1ccc(C(=O)NCCn2cc(SCC(=O)NCC3CCCO3)c3ccccc32)cc1C (stereo not drawn),33*,0,1,4
O=C(Nc1ccccc1)c1cccc(N2CCCC2CO)n1 (stereo not drawn),-28,0,-1,11
CCOc1ccc(N(CC(=O)Nc2ccccc2C)S(=O)(=O)c2c(C)noc2C)cc1,55*,1,1,13
Nc1ncnc(N2CCCC2)c1[N+](=O)[O-],33*,0,3,5
SMILES,TEAD-YAP block,FBW7 act,GPR151 ag,MITF primary
Cc1ccccc1CSc1nnc2[nH]c(=O)c(C)c(C)n12,-2,0,-1,19
CCCOC(=O)c1ccc(NC(=O)c2ccc3c(c2)OCCO3)cc1,41*,0,-1,-2
c1ccc(-n2cnc3c(NC4CC4)nc(Nc4ccc(-n5ccnc5)cc4)nc32)cc1,41*,0,1,0
COc1ccc(Cl)cc1C(=O)On1c(-c2ccc(Br)cc2)nc2ccccc2c1=O,7,3.2*,0,7
CCS(=O)(=O)N1CCN(Cc2nc(-c3ccc(Cl)cc3)cs2)CC1,33*,0,0,-3
CCCCOc1ccc(CSCCN)cc1,46*,0,-1,3
COc1ccc(OC(C)C(=O)O/N=C(\N)c2cccc([N+](=O)[O-])c2)cc1 (stereo not drawn),-1,0,1,-12
Cc1csc(C(C#N)C2=NS(=O)(=O)c3ccccc32)n1 (stereo not drawn),-19,0,0,0
CC(=O)Nc1cc(C)nn1-c1nc2ccccc2[nH]1,16,0,2,5
Cc1ccc(C(=O)Nc2sc3c(c2C(=O)O)CCCC3)o1,40*,0,-6,-11
CCOc1ccc(/C(O)=C2/C(=O)C(=O)N(CCN(CC)CC)C2c2ccc(Cl)cc2)cc1C (stereo not drawn),7,0,-1,1
Fc1ccc(Nc2nc(NCc3ccco3)c3ccccc3n2)cc1,36*,0,0,29

# Bioassay records (PubChem BioAssay)
